# High-throughput results from PubChem.
# USP30 inh = human USP30 deubiquitinase inhibition. Q70CQ3. purified USP30, Ub-rhodamine cleavage fluorescence. inhibition, % at 25 µM. 5.3% of 47,000 active
# USP10 block = human USP10 deubiquitinase inhibition | purified USP10, Ub-rhodamine fluorescence, 60 min | Q14694 | inhibition, % at 20 µM | 1.1% of 47,000 active | AID 1645856
# Target sequence (Q14694 whole entry, looked up): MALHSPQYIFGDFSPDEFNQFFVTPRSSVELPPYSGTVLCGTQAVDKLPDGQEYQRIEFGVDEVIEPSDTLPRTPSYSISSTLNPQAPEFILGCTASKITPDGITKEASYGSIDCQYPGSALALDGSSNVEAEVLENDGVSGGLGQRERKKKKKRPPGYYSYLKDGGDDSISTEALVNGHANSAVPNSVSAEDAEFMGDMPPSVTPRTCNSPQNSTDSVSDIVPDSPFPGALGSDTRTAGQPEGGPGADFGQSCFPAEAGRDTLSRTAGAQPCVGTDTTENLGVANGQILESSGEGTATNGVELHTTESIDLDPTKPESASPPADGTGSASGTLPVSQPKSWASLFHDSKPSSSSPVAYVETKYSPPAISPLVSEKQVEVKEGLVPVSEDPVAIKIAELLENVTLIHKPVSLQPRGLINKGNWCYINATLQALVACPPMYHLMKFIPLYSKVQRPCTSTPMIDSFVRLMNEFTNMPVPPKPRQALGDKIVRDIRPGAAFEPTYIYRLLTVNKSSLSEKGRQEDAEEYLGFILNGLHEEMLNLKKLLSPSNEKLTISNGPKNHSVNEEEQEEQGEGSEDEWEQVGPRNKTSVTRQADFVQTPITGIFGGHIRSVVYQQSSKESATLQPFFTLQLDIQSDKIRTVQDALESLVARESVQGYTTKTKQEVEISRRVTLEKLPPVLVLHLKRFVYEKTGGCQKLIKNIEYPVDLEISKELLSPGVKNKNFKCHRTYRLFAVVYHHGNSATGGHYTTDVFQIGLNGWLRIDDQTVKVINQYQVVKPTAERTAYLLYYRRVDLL
# USP28 inh = blocks human USP28 ubiquitin-rhodamine cleavage | Q96RU2 | purified USP28, Ub-rhodamine cleavage fluorescence, 30 min | inhibition, % at 25 µM | 3% of 47,000 active | AID 1645857
# USP17 inh = human USP17-like deubiquitinase inhibition; inhibition, % at 50 µM; A8MUK1; AID 1645855; 6.5% of 47,000 active; purified USP17, Ub-rhodamine cleavage fluorescence, 3 h
# USP8 inh = blocks human USP8 ubiquitin-rhodamine cleavage | P40818 | purified USP8, Ub-rhodamine cleavage fluorescence, 30 min | inhibition, % at 20 µM | 4.2% of 47,000 active | AID 1645853
# A number is an active result; i = inactive; nt = no result given. The list is not random: actives were taken first. Their share in the collection is about 13%. Rule as the data show it: active = inhibition above about 30%; inactive = the rest.
SMILES,USP30 inh,USP10 block,USP28 inh,USP17 inh,USP8 inh
Cc1nn(-c2ccccc2)c(C)c1C(=O)OCC(=O)Nc1cccc2ccccc12,i,i,i,i,i
O=C(Nc1cccc(S(=O)(=O)N2CCOCC2)c1)C1Cc2ccccc2CN1C(=O)c1ccco1 (stereo unspecified),i,i,i,nt,40.5
O=C(COc1coc(CN2CCc3ccccc3C2)cc1=O)Nc1ccccc1F,i,i,i,i,i
COc1ccc(-c2cc(=O)[nH]c(Nc3nc(C)c4cc(C)ccc4n3)n2)cc1,i,i,i,i,i
COc1ccc(C)cc1NC(=O)C(NS(=O)(=O)c1ccc2c(c1)CCN2C(C)=O)C(C)C (stereo unspecified),54,i,i,i,i
CN(Cc1cc(=O)n2ccsc2n1)c1ccccc1,i,i,i,i,34.7
O=C(CC(C(=O)c1ccccc1)c1cccs1)c1ccc(Cl)cc1 (stereo unspecified),i,i,i,i,i
O=C(/C=C/c1cn(CC(O)CN2CCOCC2)c2ccccc12)c1ccccc1 (stereo unspecified),i,i,i,i,i
Cc1cccnc1C(=O)NC[C@]1(O)C[C@H](c2cccc(F)c2)O[C@H](C)[C@H]1O,i,i,i,i,i
COc1ccc(CCn2cnc3scc(-c4ccccc4)c3c2=O)cc1OC,i,i,i,i,i
Cc1cccc(OCC(=O)Nc2ccc3c(c2)CCC(=O)N3Cc2ccccc2)c1,31,i,i,i,i
Cc1ccccc1NC(=O)C1CCCN(S(=O)(=O)Cc2ccccc2)C1 (stereo unspecified),i,i,i,32,i
Cc1cccc(OCCn2c(NC(=O)c3ccc(Cl)cc3)nc3ccccc32)c1,i,i,i,i,66
COc1ccc(NC(=O)COC(=O)c2cccc(S(=O)(=O)N(C)c3cccc(Cl)c3)c2)c(OC)c1,33,i,i,i,i
CC(=O)N1CCc2cc(S(=O)(=O)Nc3ccccc3C)ccc21,i,i,i,i,i
Cc1ccc2nc(CN(C)c3ccccc3)cc(=O)n2c1,i,i,i,35.8,74.2
O=C(CCc1nnc2ccc(N3CCCC3)nn12)N1CCOCC1,i,i,i,i,i
Cc1cc(Nc2ncccc2C)nc(C2CCCN(S(C)(=O)=O)C2)n1 (stereo unspecified),i,i,i,i,i
N#Cc1ccccc1-c1ccccc1C(=O)Nc1cccc(S(=O)(=O)N2CCCC2)c1,i,i,i,i,i
CCC(=O)N1c2ccc(S(=O)(=O)N3CCOCC3)cc2CC1C (stereo unspecified),i,i,i,i,i
Cc1cc(N)n(-c2ccc(Br)cc2)n1,i,i,i,i,i
CCc1cccc(CC)c1NC(=O)CN1CCN(c2nc3ccccc3s2)CC1,i,i,i,i,i
CCN1CCN(c2ccc(NC(=O)c3ccc4c(c3)OCO4)cn2)C1=O,i,i,i,i,i
COc1ccccc1CNC(=O)c1noc2c1CCc1sccc1-2,30,i,i,i,i
Cc1ccccc1NC(=NS(=O)(=O)c1ccccc1)c1ccc(Cl)cc1,i,i,44,i,i
SMILES,USP30 inh,USP10 block,USP28 inh,USP17 inh,USP8 inh
CC1=C(C(=O)Nc2ccccc2C)C(c2ccc(OCc3ccccc3F)cc2)n2ncnc2N1 (stereo unspecified),i,i,i,62.3,i
Cc1ccc(-c2c(C(=O)Nc3ccc(S(N)(=O)=O)cc3)oc(=O)c3ccccc23)cc1,i,i,i,56.6,i
O=C(Nc1cccc2ccccc12)N1CCC(c2nc3c(nnn3Cc3ccc(F)cc3)c(=O)[nH]2)CC1,36,i,38,91,97
O=C(COc1coc(CN2CCc3ccccc3C2)cc1=O)Nc1cccc(F)c1,i,i,i,i,30
O=C(Cn1c(=O)n(-c2ccc(F)cc2)c2ncccc21)NCc1ccccc1,i,i,i,i,37
Cc1ccc2nc(NC(=O)C3CCCN3S(=O)(=O)c3ccc4c(c3)OCCO4)sc2c1 (stereo unspecified),i,i,53.4,i,i
Cc1noc(-c2ccc(-n3cnc(C(=O)NCc4ccccc4)c3)nc2)n1,30,i,i,i,i
